Assay results published in ChEMBL document CHEMBL3988442, “University of Dundee, Small-Polar-MMV Screening Library” (2021).
Among all 38,000 compounds or so, about 1,200 (3.2%) showed an effect of 50% or more. The median lay at about -58%. Only a selection was taken, and strong results are over-represented in it overall.

Test system: Plasmodium falciparum
Test: Calibr Malaria Delayed Death Assay SOP
Assay type: functional, organism-based
Parameters: scale not given: in the data most compounds retested in dose-response had high values
Settings: concentration 4.99e-06 (unit not given; other assays of the set use mol/L)

Row | Structure (SMILES) | Percent Effect
1 | O=C(O)C(F)(F)F.O=C(O)C(F)(F)F.O=C(O)C(F)(F)F.c1coc(CN2CCC3(CC2)COCCN(CCN2CCCC2)C3)c1 | -114.4%
2 | Cc1nc(NC(=O)C(C)n2ncc(Br)c2C)sc1C (stereo unspecified) | -53.19%
3 | Cc1oc(-c2cc(F)cc(F)c2)nc1CN1C[C@@H](C)NC[C@@H]1C | 59.48%
4 | O[C@H]1CC[C@@H](Cc2cc(-c3ccccn3)on2)O[C@@H]1CNCC1CC1 | -74.71%
5 | c1ccc(Cn2cccn2)c(CN2CCCCC2CCn2ccnc2)c1 (stereo unspecified) | 62.85%
6 | CCCC(O)CN1CCC(=O)N(C)Cc2cc(F)ccc21 (stereo unspecified) | -57.01%
7 | NCCC(Cc1ccccc1)c1ccco1 (stereo unspecified) | 83.75%
8 | Cc1nc(N2CCCC2)nc2c1CCN(C(=O)NC(C)C)CC2 | 3.788%
9 | Cc1ccnc(NC(=O)c2[nH]nc(C(C)C)c2Br)c1 | 72.66%
10 | COCCn1ccnc1C1CCCN(c2cc(OC)nc(N)n2)C1 (stereo unspecified) | -62.62%
11 | Cc1cccc(C)c1OC1CN(C(=O)C2CCN(C(=O)N(C)C)CC2)C1 | -10.34%
12 | CCn1nc(C)c2ccn(CC(=O)NC(C)C)c(=O)c21 | -79.05%
13 | Cc1sc2nc(C(F)(F)F)nc(N3CCCN(C)CC3)c2c1C | 75.15%
14 | CCCC(O)CN1CCC(=O)N(CC)Cc2cc3c(cc21)OCO3 (stereo unspecified) | -23.81%
15 | CCn1ncnc1C(C)Nc1cc(C2CC2)ncn1 (stereo unspecified) | -128.7%
16 | COC1CCN(CCNC(=O)NC(C)c2ccc(F)c(F)c2)CC1 (stereo unspecified) | 45.3%
17 | NC(=O)CN1CCC(OCc2ccc(Cl)c(Cl)c2)CC1 | 33.26%
18 | COCCn1ccnc1C1CCN(C(=O)CSc2nnc(C)s2)CC1 | -110.9%
19 | COc1ccc(S(=O)(=O)NCC(c2cccn2C)N(C)C)cc1F (stereo unspecified) | -0.0752%
20 | COc1ccc(-c2nc(CN3CCc4cnc(C)nc4C3)no2)cc1 | -21.98%
21 | CN1C(=O)CC(c2cnn(C)c2)C12CCN(C(=O)c1ccco1)CC2 (stereo unspecified) | -26.83%

Row | Structure (SMILES) | Percent Effect
22 | COc1ncc(C(=O)NCc2ccc(Br)cc2)cn1 | -41.11%
23 | CSC1(CNC(=O)NC(C)c2ccc(F)cc2)CCOCC1 (stereo unspecified) | -168.4%
24 | COc1ccsc1C(=O)NCCN1CCOCC1 | -115.8%
25 | O[C@H]1[C@H](n2cc(CN3CCCC3)nn2)c2ccccc2C12CCNCC2 | 62.81%
26 | CN1CCC(N(C)C[C@H]2CC[C@@H](Cc3ccc4occc4c3)O2)CC1 | 85.36%
27 | COC(=O)c1cc2c(=O)n(C3CC3)ccc2nc1C | -61.53%
28 | CSCC(=O)N1CCOC(c2nc(C(C)(C)C)n[nH]2)C1 (stereo unspecified) | -128.5%
29 | O=C(CCN1CCCC(CO)(CC2CC2)C1)NCc1cccc(Cl)c1 (stereo unspecified) | 79.46%
30 | CN(C)C(=O)N1CC2(CCNCC2)c2cc(Cl)ccc21.Cl | 23.36%
31 | CNC(=O)NC(C)c1c(F)cccc1Cl (stereo unspecified) | -107.4%
32 | O=C(CCc1ccccn1)NC1CCCN(C2Cc3ccccc3C2)C1 (stereo unspecified) | 9.867%
33 | Cc1cccc(CNC2CCN(CCc3ccncc3)CC2)c1C | 75.22%
34 | O=C1CC(N2CCN(c3ccccc3O)CC2)C(=O)N1Cc1cccs1 (stereo unspecified) | -172.2%
35 | CC(C)N(CCNC(=O)c1[nH]nc2ccc(I)cc12)C(C)C | 86.77%
36 | Cc1nc(CO[C@H]2CN(Cc3cccs3)[C@@H]3COC[C@H]23)cs1.O=C(O)C(F)(F)F.O=C(O)C(F)(F)F | -73.25%
37 | CN(Cc1cc2cc(F)ccc2[nH]1)C(=O)C1CC(=O)N(C2CCCC2)C1 (stereo unspecified) | 12.79%
38 | CNC(=O)N1CCC2(CC1)c1ncc(-c3cccc(F)c3)n1CCN2C.O=C(O)C(F)(F)F | -80.59%
39 | COCCN(C)C[C@@H]1CN(C(=O)c2cccc(Cl)c2)C[C@@H]1CO | -171.8%
40 | O=C(O)C(F)(F)F.O[C@@H]1CCN(CC2CC2)[C@H]1Cc1ccccc1 | 63.26%
41 | O=C(c1cscn1)N1CCc2ncc(Cn3cncn3)n2CC1 | -88.92%
42 | Cn1cc(C[C@H]2[C@H](O)CCN2Cc2ccncc2)cn1.O=C(O)C(F)(F)F.O=C(O)C(F)(F)F | -36.65%

Row | Structure (SMILES) | Percent Effect
43 | O=C(O)C(F)(F)F.O=C(c1cccc(F)c1)N1CCC2(CC1)CN(c1ccccn1)CCO2 | -103.6%
44 | CCc1nc(CN2CCCC2C(=O)NC2CC2)cs1 (stereo unspecified) | -16.64%
45 | COCCNC(=O)C[C@@H]1COC[C@H]2CN(C(=O)C3CCOCC3)C[C@@H]12 | -84.55%
46 | CCC(NC(=O)CCCN1CCCCC1)c1cn2cccnc2n1 (stereo unspecified) | -61.92%
47 | Cc1cccc(C(=O)NCC2CCS(=O)(=O)C2)n1 (stereo unspecified) | -33.59%
48 | O=C(Nc1cnn(COc2ccc(F)cc2Cl)c1)C1CC1 | 66.71%
49 | CN(Cc1ccccc1)c1ncccc1CNC1CCC1 | 69.98%
50 | N#Cc1c(SCCN2CCCCCC2)sc2c(O)cc(O)nc12 | -30.34%
51 | CCc1cccc(N2CCC(NC(=O)c3ccoc3C)CC2)c1 | -20.41%
52 | Cn1[nH]c(Br)c2/c(=N\CCN)ncnc1-2 | -80.01%
53 | CCc1nnc2n1CCN(C(=O)C1CCC(n3cccc3)CC1)C2 (stereo unspecified) | -12.54%
54 | Cn1cc(C2CC(=O)NC23CCN(C(=O)C2CC=CC2)CC3)cn1 (stereo unspecified) | -79.79%
55 | COc1cccc(-c2n[nH]cc2CNC2CCCN(C)C2)c1 (stereo unspecified) | -88.31%
56 | CC(C)NC(=O)C1CCN(C(C)C(=O)N2CCc3sccc3C2)CC1 (stereo unspecified) | -19.38%
57 | CC(C)[C@@H](N)C(=O)NCc1cccnc1N1CCc2ccccc2C1 | 28.21%
58 | Cc1ccc(CN(C)C(=O)c2ccc(NC3CC3)nc2)o1 | -155.8%
59 | Cc1nnc(C(C)NCC2(c3ccc(Cl)cc3)CCCC2)o1 (stereo unspecified) | -5.972%
60 | O=C(NCc1cc2n(n1)CCCNC2)c1cn2cc(Cl)ccc2n1 | -49.2%
61 | c1coc(CN2CCn3c(nc4ccccc43)C2)c1 | -138.4%
